The source of these data is ChEMBL document CHEMBL1961873, “Compounds: GSK PKIS; Assays: Nanosyn kinase panel” (2012).

Molecules are shown by their SMILES. Several values for one entry are separate records, joined by “and”; a condition that tells them apart may be missing. Equal values may be shown once.

The target in assay [1] is Death-associated protein kinase 1 (Homo sapiens) (UniProt P53355). Conditions: at 1 µM.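 Note: each value is a mean inhibition figure.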
The target of assay [2] is T1, Serine/threonine-protein kinase DCLK2 (Homo sapiens) (UniProt Q8N568).
T1 sequence (whole entry): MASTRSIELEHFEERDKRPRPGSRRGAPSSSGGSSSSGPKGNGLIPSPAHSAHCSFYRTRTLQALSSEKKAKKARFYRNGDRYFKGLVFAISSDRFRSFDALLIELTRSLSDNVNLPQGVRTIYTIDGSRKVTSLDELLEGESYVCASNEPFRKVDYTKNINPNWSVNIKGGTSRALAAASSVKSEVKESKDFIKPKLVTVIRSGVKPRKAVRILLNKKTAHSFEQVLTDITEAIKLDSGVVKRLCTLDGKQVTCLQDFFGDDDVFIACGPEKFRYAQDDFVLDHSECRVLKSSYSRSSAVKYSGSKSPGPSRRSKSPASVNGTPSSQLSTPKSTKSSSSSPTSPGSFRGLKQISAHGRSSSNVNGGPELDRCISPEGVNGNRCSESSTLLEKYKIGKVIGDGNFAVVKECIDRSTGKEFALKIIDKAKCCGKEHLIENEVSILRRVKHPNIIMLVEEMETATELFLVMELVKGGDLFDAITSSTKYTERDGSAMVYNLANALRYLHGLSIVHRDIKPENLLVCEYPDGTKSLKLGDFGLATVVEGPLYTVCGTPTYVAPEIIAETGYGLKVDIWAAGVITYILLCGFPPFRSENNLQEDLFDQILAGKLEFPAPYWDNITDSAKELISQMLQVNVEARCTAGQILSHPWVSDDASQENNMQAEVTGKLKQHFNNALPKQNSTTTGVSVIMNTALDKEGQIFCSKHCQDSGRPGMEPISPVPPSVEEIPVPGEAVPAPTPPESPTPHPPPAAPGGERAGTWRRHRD
Conditions: at 0.1 µM.

Assay [3] concerns the target T1, Serine/threonine-protein kinase DCLK2 (Homo sapiens). The conditions noted are these: at 1 µM.
In assay [4] the target is MAP kinase-activated protein kinase 2 (Homo sapiens) (UniProt P49137). Conditions: at 0.1 µM.
For assay [5] the target is unchanged. Conditions: at 1 µM.
For assay [6], the target named is MAP kinase-activated protein kinase 3 (Homo sapiens) (UniProt Q16644). The conditions noted are these: at 0.1 µM.
Assay [7] has the same target. Conditions: at 1 µM.
The target in assay [8] is Serine/threonine-protein kinase MARK1 (Homo sapiens) (UniProt Q9P0L2). Conditions: at 0.1 µM.
Sequence of Serine/threonine-protein kinase MARK1 (Homo sapiens) (Q9P0L2 whole entry, looked up): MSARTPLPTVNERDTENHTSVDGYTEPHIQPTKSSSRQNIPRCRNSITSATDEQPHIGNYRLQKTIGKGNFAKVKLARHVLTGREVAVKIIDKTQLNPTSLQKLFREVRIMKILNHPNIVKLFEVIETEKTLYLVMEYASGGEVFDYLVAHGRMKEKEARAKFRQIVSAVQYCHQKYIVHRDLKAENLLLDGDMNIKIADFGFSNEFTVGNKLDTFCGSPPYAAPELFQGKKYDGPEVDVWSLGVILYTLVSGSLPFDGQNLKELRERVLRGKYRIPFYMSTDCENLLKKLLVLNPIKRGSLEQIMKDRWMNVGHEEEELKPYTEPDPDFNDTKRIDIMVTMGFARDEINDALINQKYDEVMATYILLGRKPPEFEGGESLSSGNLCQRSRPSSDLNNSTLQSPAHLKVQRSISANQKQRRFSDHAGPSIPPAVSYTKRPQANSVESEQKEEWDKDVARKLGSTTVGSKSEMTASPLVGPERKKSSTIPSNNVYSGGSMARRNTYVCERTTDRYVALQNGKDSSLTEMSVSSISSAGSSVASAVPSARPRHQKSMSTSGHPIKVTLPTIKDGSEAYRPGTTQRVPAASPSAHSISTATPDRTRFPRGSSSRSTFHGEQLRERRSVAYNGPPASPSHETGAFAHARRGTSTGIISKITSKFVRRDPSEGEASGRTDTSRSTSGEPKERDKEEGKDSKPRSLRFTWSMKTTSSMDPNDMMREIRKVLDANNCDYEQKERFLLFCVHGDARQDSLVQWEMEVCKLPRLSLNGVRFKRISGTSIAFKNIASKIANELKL
Assay [9] has the same target. Conditions: at 1 µM.
The target in assay [10] is MAP/microtubule affinity-regulating kinase 3 (Homo sapiens) (UniProt P27448). Conditions: at 0.1 µM.
Sequence of MAP/microtubule affinity-regulating kinase 3 (Homo sapiens) (P27448 whole entry, looked up): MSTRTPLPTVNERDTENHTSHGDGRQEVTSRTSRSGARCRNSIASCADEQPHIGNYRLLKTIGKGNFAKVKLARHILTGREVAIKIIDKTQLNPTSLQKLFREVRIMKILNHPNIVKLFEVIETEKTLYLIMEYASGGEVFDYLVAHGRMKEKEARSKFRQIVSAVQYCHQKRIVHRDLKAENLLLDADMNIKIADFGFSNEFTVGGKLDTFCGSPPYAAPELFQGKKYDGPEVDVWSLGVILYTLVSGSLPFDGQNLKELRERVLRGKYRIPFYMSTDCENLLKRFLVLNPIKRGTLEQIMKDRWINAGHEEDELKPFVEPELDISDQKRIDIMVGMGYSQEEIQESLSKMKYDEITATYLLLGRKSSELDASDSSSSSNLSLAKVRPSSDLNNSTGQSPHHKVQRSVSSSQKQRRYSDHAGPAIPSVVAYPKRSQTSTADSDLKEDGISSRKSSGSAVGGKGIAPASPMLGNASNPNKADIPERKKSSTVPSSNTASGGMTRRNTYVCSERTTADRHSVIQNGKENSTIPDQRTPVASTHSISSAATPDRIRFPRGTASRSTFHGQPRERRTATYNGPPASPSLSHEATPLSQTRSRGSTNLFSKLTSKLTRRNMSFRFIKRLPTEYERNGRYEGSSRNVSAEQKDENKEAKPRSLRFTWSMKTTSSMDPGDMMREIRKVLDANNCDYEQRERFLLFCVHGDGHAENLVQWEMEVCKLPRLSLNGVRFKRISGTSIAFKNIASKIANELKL
For assay [11] the target is unchanged. The conditions noted are these: at 1 µM.
Assay [12] deals with T2, MAP/microtubule affinity-regulating kinase 4 (Homo sapiens) (UniProt Q96L34).
T2 sequence (whole entry): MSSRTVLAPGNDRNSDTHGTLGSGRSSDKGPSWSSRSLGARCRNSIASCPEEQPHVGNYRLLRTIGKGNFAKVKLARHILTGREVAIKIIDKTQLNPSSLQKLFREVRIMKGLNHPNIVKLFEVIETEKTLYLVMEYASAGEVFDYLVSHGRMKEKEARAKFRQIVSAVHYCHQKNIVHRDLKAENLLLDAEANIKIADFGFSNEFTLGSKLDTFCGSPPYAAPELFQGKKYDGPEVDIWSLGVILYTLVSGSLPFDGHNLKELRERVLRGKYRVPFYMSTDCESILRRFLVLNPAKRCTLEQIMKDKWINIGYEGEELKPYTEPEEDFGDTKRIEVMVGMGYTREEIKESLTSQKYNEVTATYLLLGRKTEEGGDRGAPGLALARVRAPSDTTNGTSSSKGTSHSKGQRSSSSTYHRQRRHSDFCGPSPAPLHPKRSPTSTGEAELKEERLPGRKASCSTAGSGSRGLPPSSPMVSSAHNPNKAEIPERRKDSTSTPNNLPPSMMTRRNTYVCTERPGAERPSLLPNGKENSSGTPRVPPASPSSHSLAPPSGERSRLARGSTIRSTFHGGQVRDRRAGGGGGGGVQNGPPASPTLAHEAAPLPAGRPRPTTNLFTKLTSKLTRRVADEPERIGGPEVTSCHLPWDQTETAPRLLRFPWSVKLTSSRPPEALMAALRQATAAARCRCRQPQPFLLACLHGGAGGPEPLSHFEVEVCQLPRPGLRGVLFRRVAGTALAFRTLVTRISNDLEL
The conditions noted are these: at 0.1 µM.

Assay [13] concerns the target T2, MAP/microtubule affinity-regulating kinase 4 (Homo sapiens). The conditions noted are these: at 1 µM.
Assay [14] concerns the target Maternal embryonic leucine zipper kinase (Homo sapiens) (UniProt Q14680). Conditions: at 0.1 µM.
Assay [15] has the same target. The conditions noted are these: at 1 µM.
Assay [16] addresses MAP kinase-interacting serine/threonine-protein kinase 1 (Homo sapiens) (UniProt Q9BUB5). Conditions: at 0.1 µM.
For assay [17] the target is unchanged. Conditions: at 1 µM.
Assay [18] addresses MAP kinase-interacting serine/threonine-protein kinase 2 (Homo sapiens) (UniProt Q9HBH9). Conditions: at 0.1 µM.
Assay [19] shares this target. Conditions: at 1 µM.
Assay [20] addresses Serine/threonine-protein kinase MARK2 (Homo sapiens) (UniProt Q7KZI7). The conditions noted are these: at 0.1 µM.

Sequence of MAP kinase-interacting serine/threonine-protein kinase 2 (Homo sapiens) (Q9HBH9 whole entry, looked up): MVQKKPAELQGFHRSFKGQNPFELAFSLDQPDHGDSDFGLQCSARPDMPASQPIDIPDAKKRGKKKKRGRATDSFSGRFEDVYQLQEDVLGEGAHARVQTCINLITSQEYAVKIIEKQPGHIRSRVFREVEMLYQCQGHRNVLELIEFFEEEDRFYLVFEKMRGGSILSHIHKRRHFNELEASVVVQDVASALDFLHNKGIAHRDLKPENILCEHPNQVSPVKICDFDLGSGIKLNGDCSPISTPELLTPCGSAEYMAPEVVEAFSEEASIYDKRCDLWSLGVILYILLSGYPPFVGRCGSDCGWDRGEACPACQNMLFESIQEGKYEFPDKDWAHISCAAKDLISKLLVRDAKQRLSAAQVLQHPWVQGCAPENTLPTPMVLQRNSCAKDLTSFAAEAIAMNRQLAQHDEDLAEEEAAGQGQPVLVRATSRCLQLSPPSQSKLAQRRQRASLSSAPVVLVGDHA
Sequence of Serine/threonine-protein kinase MARK2 (Homo sapiens) (Q7KZI7 whole entry): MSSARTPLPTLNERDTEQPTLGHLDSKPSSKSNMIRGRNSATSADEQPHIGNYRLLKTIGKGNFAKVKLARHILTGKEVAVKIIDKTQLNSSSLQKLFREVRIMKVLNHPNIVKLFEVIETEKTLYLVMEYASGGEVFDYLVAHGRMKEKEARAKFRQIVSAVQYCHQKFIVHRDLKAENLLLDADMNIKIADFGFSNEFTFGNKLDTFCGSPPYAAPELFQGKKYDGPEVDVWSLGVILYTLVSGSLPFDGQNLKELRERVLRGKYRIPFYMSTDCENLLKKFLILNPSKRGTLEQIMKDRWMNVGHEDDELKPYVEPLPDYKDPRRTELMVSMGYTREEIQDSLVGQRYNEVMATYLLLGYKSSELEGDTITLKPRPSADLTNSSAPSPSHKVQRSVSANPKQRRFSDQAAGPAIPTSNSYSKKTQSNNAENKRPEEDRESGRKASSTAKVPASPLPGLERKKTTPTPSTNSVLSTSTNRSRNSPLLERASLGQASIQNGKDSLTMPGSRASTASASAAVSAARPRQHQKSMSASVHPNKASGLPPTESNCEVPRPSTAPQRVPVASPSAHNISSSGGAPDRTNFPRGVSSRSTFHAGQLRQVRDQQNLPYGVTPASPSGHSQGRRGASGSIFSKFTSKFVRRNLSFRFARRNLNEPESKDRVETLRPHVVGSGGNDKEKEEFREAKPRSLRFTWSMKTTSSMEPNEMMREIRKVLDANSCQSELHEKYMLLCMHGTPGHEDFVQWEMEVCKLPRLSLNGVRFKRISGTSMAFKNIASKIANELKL
Sequence of Maternal embryonic leucine zipper kinase (Homo sapiens) (Q14680 whole entry, looked up): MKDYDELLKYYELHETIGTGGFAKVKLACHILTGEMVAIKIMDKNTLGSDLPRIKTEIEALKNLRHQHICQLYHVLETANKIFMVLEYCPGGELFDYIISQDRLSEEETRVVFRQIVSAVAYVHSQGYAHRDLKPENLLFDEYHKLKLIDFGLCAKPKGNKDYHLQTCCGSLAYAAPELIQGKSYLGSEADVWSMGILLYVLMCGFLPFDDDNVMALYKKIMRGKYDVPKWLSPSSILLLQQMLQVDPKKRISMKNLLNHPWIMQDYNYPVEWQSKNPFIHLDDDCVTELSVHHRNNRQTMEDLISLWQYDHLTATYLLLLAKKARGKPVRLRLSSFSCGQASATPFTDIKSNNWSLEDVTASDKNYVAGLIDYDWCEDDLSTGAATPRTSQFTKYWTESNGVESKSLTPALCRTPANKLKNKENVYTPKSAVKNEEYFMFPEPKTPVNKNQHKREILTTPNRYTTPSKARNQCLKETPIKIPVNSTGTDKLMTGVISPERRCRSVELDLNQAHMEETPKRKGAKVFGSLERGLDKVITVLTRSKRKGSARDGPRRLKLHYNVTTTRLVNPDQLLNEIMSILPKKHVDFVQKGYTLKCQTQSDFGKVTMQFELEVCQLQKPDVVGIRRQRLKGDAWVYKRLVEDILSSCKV
Sequence of Death-associated protein kinase 1 (Homo sapiens) (P53355 whole entry, looked up): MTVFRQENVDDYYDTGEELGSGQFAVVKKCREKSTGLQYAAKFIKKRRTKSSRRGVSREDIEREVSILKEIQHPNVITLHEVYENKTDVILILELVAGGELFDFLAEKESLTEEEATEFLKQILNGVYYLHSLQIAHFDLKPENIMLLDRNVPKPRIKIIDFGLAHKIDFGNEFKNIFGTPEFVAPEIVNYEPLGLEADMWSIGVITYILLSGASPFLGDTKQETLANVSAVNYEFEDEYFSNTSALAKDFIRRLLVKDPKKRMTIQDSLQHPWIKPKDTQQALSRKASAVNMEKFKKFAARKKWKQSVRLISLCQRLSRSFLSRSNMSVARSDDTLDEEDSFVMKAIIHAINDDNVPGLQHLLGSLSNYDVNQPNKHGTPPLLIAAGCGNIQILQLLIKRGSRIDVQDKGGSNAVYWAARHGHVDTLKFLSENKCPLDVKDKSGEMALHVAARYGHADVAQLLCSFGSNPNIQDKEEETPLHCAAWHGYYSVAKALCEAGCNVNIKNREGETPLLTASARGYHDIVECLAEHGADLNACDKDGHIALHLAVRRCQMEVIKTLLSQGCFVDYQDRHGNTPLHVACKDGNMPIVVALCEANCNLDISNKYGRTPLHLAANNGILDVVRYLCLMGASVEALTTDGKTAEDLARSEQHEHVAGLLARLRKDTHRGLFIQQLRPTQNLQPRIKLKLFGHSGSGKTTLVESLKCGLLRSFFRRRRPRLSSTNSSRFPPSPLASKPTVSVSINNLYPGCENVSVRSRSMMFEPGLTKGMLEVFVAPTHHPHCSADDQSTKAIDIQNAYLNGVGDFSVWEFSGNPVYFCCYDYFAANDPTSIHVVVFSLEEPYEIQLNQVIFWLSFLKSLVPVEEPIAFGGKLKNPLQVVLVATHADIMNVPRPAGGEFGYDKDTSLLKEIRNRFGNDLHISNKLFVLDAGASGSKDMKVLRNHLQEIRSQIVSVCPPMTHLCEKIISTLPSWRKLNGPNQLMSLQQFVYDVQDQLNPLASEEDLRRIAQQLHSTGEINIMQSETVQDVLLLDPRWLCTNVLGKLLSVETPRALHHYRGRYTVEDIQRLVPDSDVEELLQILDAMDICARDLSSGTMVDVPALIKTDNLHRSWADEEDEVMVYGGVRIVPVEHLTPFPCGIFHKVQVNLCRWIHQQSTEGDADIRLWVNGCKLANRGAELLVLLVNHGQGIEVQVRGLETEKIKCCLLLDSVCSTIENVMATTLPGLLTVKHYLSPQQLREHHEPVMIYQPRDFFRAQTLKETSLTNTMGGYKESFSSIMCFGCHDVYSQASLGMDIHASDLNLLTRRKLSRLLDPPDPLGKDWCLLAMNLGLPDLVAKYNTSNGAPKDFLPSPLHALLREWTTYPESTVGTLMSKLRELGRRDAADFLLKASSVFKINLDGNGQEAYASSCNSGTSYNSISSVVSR

The inhibition is the change of the read-out against control, counted positive when it falls. For the compound `CN1CCC(C(=O)Nc2n[nH]c3nc(-c4ccc(O)cc4)c(Br)cc23)CC1`, the inhibition was 2.5% and 1.28% in [1]; -1.57% and -0.96% in [2]; 5.44% and 10.2% in [3]; 1.56% and -0.15% in [4]; 1.12% in assay [5]; 2.88% and 0.82% in assay [6]. Moreover, the inhibition in assay [7] was 2.79% and 1.9%; in assay [8], 3.54% and -0.23%; in assay [9], 8.58% and 1.5%; in assay [10], -0.22% and -0.59%; in [11] it was 2.99% and 3.23%; in assay [12], 2.14% and -0.03%. Besides, the inhibition is 4.18% and 0.65% in [13]; 3.6% and 2.34% in [14]; 11.7% and 8.84% in assay [15]; 55.1% and 58% in assay [16]; 77.6% and 84.9% in [17]; 6.5% and 5.49% in [18]. Further, the inhibition was 36.9% and 34.7% in [19]; 1.43% and -2.51% in [20].
As to `Cc1cc(O)cc(C)c1/C=C/c1cncc(C(N)=O)c1`, the inhibition in assay [1] was determined as 1.91%; in [2], 1.42%; in assay [3], 3.35%; in assay [4], 1.06%; in assay [5], 0.98%; in assay [6], 1.57%. The inhibition was 1.76% in assay [7]; 2.85% in assay [8]; 3.03% in assay [9]; 3.52% in assay [10]; 3.59% in assay [11]; 0.98% in assay [12]. The inhibition in assay [13] was found to be 1.6%; in [14], 3.07%; in assay [15] it was 3.76%; in assay [16], 9.34%; in [17], 44.9%; in [18], 4.98%. The inhibition in [19] is 37.8%; in assay [20], 0.97%.
Consider `Cn1c(-c2nonc2N)nc2cnccc21`, for which the inhibition in [1] amounted to 2.42%; in assay [2], 0%; in assay [3], 5.3%; in assay [4] it was 1.66%; in assay [5], 1.06%; in [6] it was 3.29%. The inhibition in assay [7] was determined as 2.75%; in assay [8], 3.2%; in [9], 7.22%; in assay [10], 0.25%; in [11] it was 9.08%; in [12], 1.25%. The inhibition in [13] came to 3.94%; in [14], 7.95%; in [15], 22.1%; in assay [16], 3.39%; in assay [17] it was 7.55%; in [18], 2.67%. In addition, the inhibition in assay [19] came out at 16.9%; in [20], 0.44%.
For `CN(c1ccc(NC(=O)NCCN2CCOCC2)cc1)c1ccnc(Nc2ccc(CS(C)(=O)=O)cc2)n1`, the inhibition amounted to 4.97% in assay [1]; 0.85% in assay [2]; 0.61% in assay [3]; 1.97% in assay [4]; 2.7% in assay [5]; 2.92% in assay [6]. Further, the inhibition in assay [7] amounted to 3.83%; in [8], 2.9%; in [9], 7.21%; in [10], 2.81%; in assay [11], 9.85%; in assay [12], 1.24%. The inhibition in assay [13] was found to be 5.47%; in assay [14] it was 2.36%; in [15] it was 7.07%; in [16], 2.87%; in assay [17], 8.84%; in [18] it was 2.32%. Besides, the values for the inhibition in assay [19] and in [20] were 9.63% and 0.88%, respectively.
For the compound `COc1ccc(-c2nn3ncccc3c2-c2ccnc(Nc3ccc(F)c(F)c3)n2)cc1`, the inhibition in [1] came out at 6.8%; in assay [2] it was 1.7%; in [3], 0.5%; in assay [4] it was 2.31%; in [5] it was 2.82%; in [6] it was 16.8%. For the same compound, the inhibition in [7] came out at 32.5%; in [8] it was 4.53%; in assay [9] it was 8.38%; in [10], 4.11%; in assay [11], 10.5%; in [12], 1.45%. For the same compound, the inhibition came to 1.84% in assay [13]; 3.07% in assay [14]; 4.64% in assay [15]; 2.98% in assay [16]; 6.32% in [17]; 2.16% in [18]. In addition, the inhibition in assay [19] amounted to 6.26%; in assay [20], 0.52%.
As for `CS(=O)(=O)CCNCc1ccc(-c2ccc3ncnc(Nc4ccc(OCc5ccccc5)cc4)c3c2)o1`, the inhibition in assay [1] was 1.36%; in [2] it was 1.31%; in assay [3] it was 1.03%; in assay [4], 1.2%; in assay [5] it was 0.72%; in [6], 3.13%. Besides, the inhibition in assay [7] is 2.48%; in assay [8] it was 3.03%; in [9] it was 2.05%; in [10], 0.62%; in assay [11], -0.22%; in assay [12], 2.33%. The inhibition in assay [13] came out at 1.3%; in [14], 6.32%; in [15] it was 3.76%; in [16] it was 2.89%; in assay [17], 6.82%; in assay [18], 3.2%. Besides, the inhibition in assay [19] is 15.7%; in assay [20] it was -0.24%.
